The source of these data is PubChem BioAssay (NCATS).

Experiment [1] can be described thus: AP1 Signaling Pathway (AID 357; active = well fitted curve in either direction with a large enough effect, not every such curve was filed as active;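 note: ME-180 reporter cells stimulated with EGF at its EC50 level; % is set by controls: 0 for no effect and ±100 for the full control effect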). The gist of the method: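 Read-out was the 460nm/530nm emission ratio (excitation 405nm) after CCF4 loading for 2.5 hours at room temperature. Cells carried an AP-1-driven beta-lactamase reporter, were stimulated with EC50 EGF plus compound for 5 hours, and AC50 values came from titrations.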
A short description of experiment [2]: NFAT Signaling Pathway (AID 444; active = well fitted curve in either direction with a large enough effect, not every such curve was filed as active;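 note: carbachol stimulus at about its EC50 of 1 µM final; % is set by controls: 0 for no effect and ±100 for the full control effect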). Particulars: Jurkat NFAT-bla M1, carbachol, beta-lactamase ratio, 5 h; at 17.2 µM (top of the series) unless noted. The gist of the method: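 Jurkat cells carrying an NFAT-driven β-lactamase reporter and co-transfected muscarinic M1 receptor were treated with compound plus carbachol (1 uM final, an EC50 level) for 5 h at 37 °C. CCF4 loading followed for 1 h at RT; 460/530 nm ratio gave %activity.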

For experiment [3], the target named is Glucocorticoid receptor (Homo sapiens) (UniProt P04150). The experiment can be described thus: GR-GFP Redistribution (AID 450;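 active = compounds whose dose series gives a full or clear partial fitted curve of increased nuclear translocation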; note: potency is the fitted concentration of half-maximal effect). Conditions: U2OS GR-GFP nuclear translocation, laser cytometry, 2 h.
Experiment [4] has the same target. The experiment can be described thus: GR-EFC Redistribution (AID 451; calls by dose curve; note: potency is the fitted concentration of half-maximal effect). Particulars: CHO-K1 GR-EFC translocation, beta-gal luminescence, 2 h. The essentials:
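CHO-K1 cells stably expressing nuclear-localized β-gal enzyme acceptor and GR fused C-terminally to the enzyme donor fragment; ligand-driven nuclear translocation restores β-gal by complementation. Compounds titrated up to 46 uM final, 2 h at 37 °C; luminescence read.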

For experiment [5], the target named is Mitogen-activated protein kinase 10 (Mus musculus) (UniProt Q61831). The experiment can be described thus: JNK3 AlphaScreen Assay (AID 530; active = well fitted curve in either direction with a large enough effect, not every such curve was filed as active;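 note: kinase came from lysate of stimulated human HepG2 cells; signal reports phosphorylation of biotinylated GST-cJun 1-79 at Ser73 with 10 µM ATP; % is set by controls: 0 for no effect and ±100 for the full control effect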). The gist of the method: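 JNK3 came from HepG2 lysates pre-activated with IL-1beta and TNF-alpha and phosphorylated biotinylated GST-cJun (1-79) at 10 uM ATP, pH 7.6, room temperature. Compounds were titrated. AlphaScreen signal used anti-phospho-cJun (Ser73) antibody.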
In general terms: In Alpha technology, singlet oxygen from a donor bead excites a nearby acceptor bead.

Experiment [6] addresses 3',5'-cyclic-AMP phosphodiesterase 4B (Homo sapiens) (UniProt Q07343). The experiment can be described thus: qHTS Assay for Inhibitors of PDE-IV (AID 607; active = well fitted activation curve with a large enough effect in the main read-out, with a control signal flat, not every such curve was filed as active; note: % of control where 0% means no effect). The essentials:
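HEK293 ACTOne cells with CNG channel (1000/well), endogenous PDE4; membrane potential dye, compounds up to 22.9 uM final. Fluorescence Ex 535/Em 590; RO 20-1724 (100 uM final) as reference.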
For orientation: qHTS replaces the single test concentration by a dilution series.

Experiment [7] in a line: qHTS Assay for Lipid Storage Modulators (AID 1519; calls by dose curve). Conditions: Drosophila S3 cells, BODIPY lipid droplet/cell ratio, laser cytometry, cells loaded with oleic acid; for activity change, negative = inhibition: at 25.7 µM (top of the series). The gist of the method: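 Cells seeded at 5,000 per well were treated with compounds over a concentration series and loaded with oleic acid (400 uM, as added). Lipid droplet fluorescence (488 nm excitation, 500-530 nm channel) was read by laser-scanning cytometry and normalized to 20 uM Triacsin C.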

Experiment [8] concerns the target Ubiquitin carboxyl-terminal hydrolase 1 (Homo sapiens) (UniProt O94782). As to the kind of experiment: Inhibitors of USP1/UAF1: Pilot qHTS (AID 504865).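 Note: rhodamine fluorescence freed from ubiquitin-rhodamine substrate followed over time; top concentration of the series differs between compounds; % is set by controls: 0 for no effect and ±100 for the full control effect; nearly all actives have a fitted effect of over 35% in size.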 The gist of the method:
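USP1/UAF1 complex at 1 nM preincubated 15 min at room temperature with compound, then Ub-Rho substrate added at 150 nM final. Fluorescence (480/540 nm) read kinetically in 50 mM HEPES pH 7.8, 0.5 mM EDTA, 1 mM TCEP, 0.1 mg/ml BSA, 0.01% Tween-20.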

Experiment [9] can be described thus: Stat Signaling Pathway (AID 446; active = well fitted curve in either direction with a large enough effect, not every such curve was filed as active;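 note: ME-180 cervical cancer cells given 40 pM IL-6 alongside compound; SIE-controlled beta-lactamase reporter measured as 460/530 nm FRET emission ratio; % is set by controls: 0 for no effect and ±100 for the full control effect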). The gist of the method:
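ME-180 cells carrying a SIE-driven beta-lactamase reporter are stimulated with 40 pM IL-6 for 5 h at 37C in the presence of compound. The 460/530 nm FRET substrate ratio is read after 2.5 h at RT. Data are normalised to 300 pM IL-6 and to 125 nM JAK inhibitor controls.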

Experiment [10] addresses ATP-dependent 6-phosphofructokinase (Trypanosoma brucei brucei) (UniProt O15648). As to the kind of experiment: qHTS Assay to Find Inhibitors of T. brucei phosphofructokinase: hit validation (AID 492961). The gist of the method: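 PFK 1.25 nM, F6P 0.5 mM, ATP 0.1 mM, MgCl2 5 mM, 0.1 M TEA pH 8.0, Tween20 0.01%, BSA 0.1%; 45 min RT. ADP-Glo two-step detection, luminescence. qHTS titration; curve fitting with curve-class categorization.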

Experiment [11] deals with Luciferin 4-monooxygenase (Photinus pyralis) (UniProt P08659). The experiment can be described thus: Biochemical firefly luciferase enzyme assay for NPC (AID 624030).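 Note: purified P. pyralis luciferase at 10 nM with luciferin and ATP substrate; 0% = DMSO and -100% = full luciferase inhibition by PTC124 control; nearly all actives have a fitted effect of over 70% in size.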 The gist of the method: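 Counter-screen for direct inhibition of the luciferase enzyme by approved-drug library compounds, run at 10 nM enzyme in 50 mM Tris acetate (final). Luminescence was read within 5 min of enzyme-buffer addition and normalized to PTC124 versus DMSO (0%).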

Experiment [12] can be described thus: qHTS profiling for inhibitors of Plasmodium falciparum proliferation (AID 504749).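 For activity, negative = inhibition: 0% = DMSO vehicle and full inhibition = artemisinin control.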 For all read-outs here: nearly all actives have a fitted effect of over 60% in size. Note: potency is the fitted concentration of half-maximal effect. Particulars: P. falciparum in erythrocytes, SYBR Green DNA, 72 h; for activity, negative = inhibition: at 12.8 µM (top of the series). The gist of the method:
(§1)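 P. falciparum-infected erythrocytes (0.3% parasitemia, 2.5% hematocrit final) were exposed to compounds for 72 h at 37 C in 5% CO2, then lysed with SYBR Green buffer overnight at room temperature; parasite DNA fluorescence was normalized to artemisinin and DMSO controls.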

Experiment [13] deals with CP217. The experiment is described as above. Conditions: P. falciparum in erythrocytes, SYBR Green DNA, 72 h; series mostly up to 12.8 µM. The essentials: as §1
Experiment [14] has as its system CP238. The description is as above. Particulars: P. falciparum in erythrocytes, SYBR Green DNA, 72 h; series mostly up to 12.8 µM. The gist of the method:
as §1

Experiment [15] concerns CP250. The experiment is described as above. Conditions: P. falciparum in erythrocytes, SYBR Green DNA, 72 h; series mostly up to 12.8 µM. The essentials: as §1
In experiment [16] the test system is CP252. Described as above. Conditions: P. falciparum in erythrocytes, SYBR Green DNA, 72 h; series mostly up to 12.8 µM. The gist of the method: as §1
Experiment [17] has as its system HB3. The description is as above. Particulars: P. falciparum in erythrocytes, SYBR Green DNA, 72 h; series mostly up to 12.8 µM. The essentials:
as §1

Experiment [18] deals with SC27B. Described as above. Particulars: P. falciparum in erythrocytes, SYBR Green DNA, 72 h; series mostly up to 12.8 µM. The gist of the method: as §1
Experiment [19] relates to C2A. The description is as above. Conditions: P. falciparum in erythrocytes, SYBR Green DNA, 72 h; series mostly up to 12.8 µM. The gist of the method: as §1
In experiment [20] the test system is FAB9. The description is as above. Particulars: P. falciparum in erythrocytes, SYBR Green DNA, 72 h; series mostly up to 12.8 µM. The gist of the method:
as §1

Setting [21] is: measured here: cell count channel max response.
Where [22] appears, read: measured here: lipid channel max response.

SMILES strings stand for the structures. Results filed as inconclusive are left out. Active and inactive are the calls of the source. Unless noted, calls come from the whole dose curve; as a rule, active = well fitted curve in the direction sought with a large enough effect; inconclusive = small, poorly fitted or top-dose-only effect, or another doubt; inactive = no such curve, though single readings can be large; an effect the other way counts as inactive or inconclusive.

3',5'-cyclic-AMP phosphodiesterase 4B (Homo sapiens), sequence (Q07343 whole entry, looked up): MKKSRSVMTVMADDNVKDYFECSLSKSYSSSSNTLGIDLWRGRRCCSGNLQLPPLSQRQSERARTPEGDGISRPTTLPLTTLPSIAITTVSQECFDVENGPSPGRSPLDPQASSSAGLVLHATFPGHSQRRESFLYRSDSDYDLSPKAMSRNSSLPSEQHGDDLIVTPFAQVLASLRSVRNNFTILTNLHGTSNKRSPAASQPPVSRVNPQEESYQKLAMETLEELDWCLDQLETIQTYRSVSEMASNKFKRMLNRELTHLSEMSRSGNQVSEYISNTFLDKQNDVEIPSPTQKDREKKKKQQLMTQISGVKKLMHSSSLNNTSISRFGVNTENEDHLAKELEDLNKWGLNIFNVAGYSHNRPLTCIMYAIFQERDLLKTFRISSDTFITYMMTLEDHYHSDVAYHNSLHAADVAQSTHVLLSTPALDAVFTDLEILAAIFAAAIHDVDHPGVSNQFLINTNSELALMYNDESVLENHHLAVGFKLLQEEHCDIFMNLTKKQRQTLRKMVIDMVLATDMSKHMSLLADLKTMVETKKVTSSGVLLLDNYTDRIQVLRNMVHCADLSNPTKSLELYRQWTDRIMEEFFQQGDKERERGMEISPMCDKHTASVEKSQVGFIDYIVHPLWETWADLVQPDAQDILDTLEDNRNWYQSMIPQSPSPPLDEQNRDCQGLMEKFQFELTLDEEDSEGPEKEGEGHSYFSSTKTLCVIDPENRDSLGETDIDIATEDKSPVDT
Glucocorticoid receptor (Homo sapiens), sequence (P04150 whole entry, looked up): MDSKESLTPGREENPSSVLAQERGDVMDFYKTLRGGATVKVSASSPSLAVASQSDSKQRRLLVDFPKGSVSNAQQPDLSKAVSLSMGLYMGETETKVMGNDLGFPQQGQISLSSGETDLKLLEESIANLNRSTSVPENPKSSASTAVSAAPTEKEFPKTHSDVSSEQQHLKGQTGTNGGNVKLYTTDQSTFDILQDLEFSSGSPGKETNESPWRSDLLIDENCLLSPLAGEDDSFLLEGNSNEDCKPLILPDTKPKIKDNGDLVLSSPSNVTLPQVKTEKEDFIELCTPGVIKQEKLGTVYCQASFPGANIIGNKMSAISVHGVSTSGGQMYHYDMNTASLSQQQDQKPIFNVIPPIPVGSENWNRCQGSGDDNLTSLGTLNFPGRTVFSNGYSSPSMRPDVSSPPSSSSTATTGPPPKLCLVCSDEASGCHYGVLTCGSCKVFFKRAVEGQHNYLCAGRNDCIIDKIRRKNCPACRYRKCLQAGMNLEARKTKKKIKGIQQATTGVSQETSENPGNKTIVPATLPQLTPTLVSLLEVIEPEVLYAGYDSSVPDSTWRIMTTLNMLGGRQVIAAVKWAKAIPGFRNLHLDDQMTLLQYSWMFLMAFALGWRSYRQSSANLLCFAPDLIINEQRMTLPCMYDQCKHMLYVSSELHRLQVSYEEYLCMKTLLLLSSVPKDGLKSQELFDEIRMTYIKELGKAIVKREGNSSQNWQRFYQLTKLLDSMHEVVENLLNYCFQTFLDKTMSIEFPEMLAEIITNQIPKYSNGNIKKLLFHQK
Ubiquitin carboxyl-terminal hydrolase 1 (Homo sapiens), sequence (O94782 whole entry, looked up): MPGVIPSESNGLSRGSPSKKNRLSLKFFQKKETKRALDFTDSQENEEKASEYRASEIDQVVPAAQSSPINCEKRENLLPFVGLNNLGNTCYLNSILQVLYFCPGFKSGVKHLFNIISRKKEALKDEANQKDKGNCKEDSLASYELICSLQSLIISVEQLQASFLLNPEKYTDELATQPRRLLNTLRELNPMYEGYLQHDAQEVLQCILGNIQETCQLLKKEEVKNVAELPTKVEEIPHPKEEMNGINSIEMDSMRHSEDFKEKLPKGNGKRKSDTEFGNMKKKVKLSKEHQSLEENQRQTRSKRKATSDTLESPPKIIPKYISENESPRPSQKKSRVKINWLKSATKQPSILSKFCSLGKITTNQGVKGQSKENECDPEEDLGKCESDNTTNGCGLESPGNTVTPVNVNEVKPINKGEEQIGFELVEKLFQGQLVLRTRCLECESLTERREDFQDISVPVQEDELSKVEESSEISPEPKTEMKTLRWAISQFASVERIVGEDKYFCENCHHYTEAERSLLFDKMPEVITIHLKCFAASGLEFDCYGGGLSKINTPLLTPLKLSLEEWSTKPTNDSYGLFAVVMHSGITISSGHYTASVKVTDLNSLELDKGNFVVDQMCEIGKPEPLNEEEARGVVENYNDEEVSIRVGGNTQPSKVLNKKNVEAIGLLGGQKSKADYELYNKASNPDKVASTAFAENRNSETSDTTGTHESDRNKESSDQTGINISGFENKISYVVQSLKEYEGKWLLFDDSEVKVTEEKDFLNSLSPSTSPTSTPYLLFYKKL
Luciferin 4-monooxygenase (Photinus pyralis), sequence (P08659 whole entry, looked up): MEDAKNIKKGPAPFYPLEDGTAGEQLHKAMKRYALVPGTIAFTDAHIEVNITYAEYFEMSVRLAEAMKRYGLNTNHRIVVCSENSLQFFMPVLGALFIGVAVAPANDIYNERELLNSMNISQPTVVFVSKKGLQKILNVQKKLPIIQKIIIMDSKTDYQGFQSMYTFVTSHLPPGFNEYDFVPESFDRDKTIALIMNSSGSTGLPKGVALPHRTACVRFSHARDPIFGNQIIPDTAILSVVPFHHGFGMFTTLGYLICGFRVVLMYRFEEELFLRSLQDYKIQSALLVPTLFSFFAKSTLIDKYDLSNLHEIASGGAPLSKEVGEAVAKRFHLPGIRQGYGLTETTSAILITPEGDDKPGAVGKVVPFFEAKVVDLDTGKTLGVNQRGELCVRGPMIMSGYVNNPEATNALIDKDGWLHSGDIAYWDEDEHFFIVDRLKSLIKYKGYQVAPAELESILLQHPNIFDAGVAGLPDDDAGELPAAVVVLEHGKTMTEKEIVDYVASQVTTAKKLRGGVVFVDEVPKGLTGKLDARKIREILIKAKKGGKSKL
ATP-dependent 6-phosphofructokinase (Trypanosoma brucei brucei), sequence (O15648 whole entry, looked up): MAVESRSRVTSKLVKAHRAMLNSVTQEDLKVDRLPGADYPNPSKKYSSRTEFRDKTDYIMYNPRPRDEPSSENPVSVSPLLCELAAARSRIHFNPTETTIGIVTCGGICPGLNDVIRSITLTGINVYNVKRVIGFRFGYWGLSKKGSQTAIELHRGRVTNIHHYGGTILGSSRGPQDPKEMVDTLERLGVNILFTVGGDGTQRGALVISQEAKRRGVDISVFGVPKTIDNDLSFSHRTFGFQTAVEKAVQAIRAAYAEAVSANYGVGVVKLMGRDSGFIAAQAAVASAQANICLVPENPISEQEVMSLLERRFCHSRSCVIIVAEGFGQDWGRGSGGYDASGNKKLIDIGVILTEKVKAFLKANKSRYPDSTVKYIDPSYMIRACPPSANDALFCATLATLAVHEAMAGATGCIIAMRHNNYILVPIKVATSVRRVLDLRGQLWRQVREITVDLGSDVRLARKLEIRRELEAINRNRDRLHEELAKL

In the case of `CC(=O)OCC(=O)[C@@]1(OC(C)=O)[C@H](C)C[C@H]2[C@@H]3C[C@H](F)C4=CC(=O)C=C[C@@]4(C)[C@]3(F)[C@H](O)C[C@@]21C`, the call in experiment [1] and in experiment [6] was inactive. The activity change, negative = inhibition in experiment [2] was 4% (inactive); in experiment [7], -2.11% (inactive). For the same compound, the Potency in experiment [3] is 0.00203 µM (active); in experiment [4], 0.0775 µM (active). In addition, the Potency result in experiment [5] and in experiment [8] was “inactive” throughout. Further, the max response in [7] (setting [21]) is -15.4%; in [7] (setting [22]) it was -17.2%.

For `C=CCO[C@@H](Cn1ccnc1)c1ccc(Cl)cc1Cl`, the compound was classed as inactive in experiment [1], in experiment [9] and in [6]. Moreover, the Potency in [3] and in experiment [4] was > 20.6 µM (inactive) throughout. Moreover, in experiment [5], the Potency result was “inactive”. In addition, in experiment [7], the activity change, negative = inhibition was -0.8% (inactive). In addition, the figures for the max response in experiment [7] (setting [21]) and in experiment [7] (setting [22]) were -10.1% and -7.51%, respectively.

On to `Clc1ccc([C@H](Cn2ccnc2)OCc2c(Cl)cccc2Cl)c(Cl)c1`, for which the compound was called inactive in [1], in experiment [9] and in [10]. Moreover, the Potency was > 20.6 µM (inactive) in experiment [3]; > 20.6 µM (inactive) in experiment [4]; 3.16 µM (active) in experiment [12] (parasite line B); 2.24 µM (active) in experiment [13]; 3.55 µM (active) in experiment [14]; 2.51 µM (active) in experiment [15]. Moreover, the Potency in [16] is 3.16 µM (active); in experiment [17], 3.98 µM (active); in experiment [18], 1.58 µM (active). Besides, the Potency entry in [5] and in [11] was “inactive” each time. For the same compound, in experiment [7], the activity change, negative = inhibition is -0.836% (inactive). Further, the max response in [7] (setting [21]) is -18.9%; in [7] (setting [22]), -21.7%.

For `CC(C)(CO)[C@H](O)C(=O)NCCC(=O)O`, the outcome in experiment [1] and in experiment [6] was inactive. For the same compound, the activity change, negative = inhibition in experiment [2] is 8.26% (inactive); in [7], -0.81% (inactive). Further, the Potency entry in experiment [5] is “inactive”. Also, the max response in experiment [7] (setting [21]) turned out to be 7.75%; in experiment [7] (setting [22]), 6.98%.

For the compound `CN(C)CCn1nnnc1SCC1=C(C(=O)O)N2C(=O)[C@@H](NC(=O)Cc3csc(N)n3)[C@@H]2SC1`, the activity change, negative = inhibition in experiment [2] was -2.63% (inactive); in [7] it was -0.351% (inactive). Moreover, the result in [9] and in experiment [10] was inactive. Moreover, the Potency in experiment [3] and in experiment [4] was > 20.6 µM (inactive) each time. Further, the Potency result in experiment [5], in experiment [8], in [11], in [19], in experiment [13] and in [14] was “inactive” each time. In addition, the Potency entry in experiment [15], in [16], in experiment [20] and in experiment [18] was “inactive” throughout. The max response was -8.06% in experiment [7] (setting [21]) and -8.86% in experiment [7] (setting [22]). The activity, negative = inhibition in [12] (parasite line A) is 0.61% (inactive); in [12] (parasite line B), 1.06% (inactive).
